# From PubChem BioAssay (NCATS)
# Inconclusive results are not listed. Where a call stands in place of a potency, no number is given. Calls of active or inactive are those of the source. Unless noted, calls follow the shape of the full dose curve.
# Tests used:
# [1] = target: Bile acid receptor (Homo sapiens) (UniProt Q96RI1); experiment: qHTS assay for small molecule agonists of farnesoid X receptor signaling (AID 588527); settings: HEK293T FXR-UAS-bla, beta-lactamase ratio, 16 h; stronger effect = higher value
# Summary of the method: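 FXR-UAS-bla HEK293T, 10% dialyzed FBS; cpds up to 92 uM titration, 16 h 37 C; CCF4 dye 2 h RT; fluorescence. Normalized to chenodeoxycholic acid 100 uM (100%) and DMSO (0%); Hill fit gives EC50, efficacy.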
# [2] = target: Peroxisome proliferator-activated receptor delta (Homo sapiens) (UniProt Q03181); experiment: qHTS assay for small molecule agonists of peroxisome proliferator-activated receptor delta signaling (AID 588534); settings: HEK293T PPARdelta-UAS-bla, beta-lactamase ratio, 18 h; series mostly up to 76.7 µM
# Summary of the method: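 Agonist-mode beta-lactamase reporter readout (CCF4 dye, 2 h at RT) after 18 h at 37 °C exposure to a titration; Hill-equation fitting gave EC50 and maximal response.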
# [3] = Primary qHTS for inhibitors of SARS-S pseudo-typed particle cell entry (AID 1479145); settings: SARS-S pseudotyped particle cell entry, luciferase reporter; series mostly up to 57.1 µM; also: nearly all actives have a fitted effect of over 45% in size
# [4] = Primary qHTS for Huh7 cytotoxicity: counterscreen for inhibitors of MERS-S pseudotyped particle cell entry (AID 1479147); settings: cell viability read-out; series mostly up to 57.1 µM
# [5] = Primary qHTS for inhibitors of MERS-S pseudo-typed particle cell entry (AID 1479149); settings: MERS-S pseudotyped particle entry, luciferase; series mostly up to 57.1 µM; also: nearly all actives have a fitted effect of over 60% in size
# [6] = Primary qHTS for Vero E6 cytotoxicity: counterscreen for inhibitors of SARS-S pseudo-typed particle cell entry (AID 1479150); settings: cell viability; series mostly up to 57.1 µM
# [7] = Cytotoxicity counterscreen for inhibitors of SARS-CoV-2 cell entry (AID 1645845); settings: cell viability (SARS-CoV-2 entry assay cells); series mostly up to 57.1 µM; also: nearly all actives have a fitted effect of over 50% in size
# Summary of the method: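 After a 15 min room-temperature ATPLite 1step step, luminescence reflected ATP remaining in HEK293-ACE2 cells exposed to compound for 1 h plus 48 h at 37 C, with percent activity set by cell and no-cell controls.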
# [8] = Primary qHTS to identify inhibitors of SARS-CoV-2 cell entry (AID 1645846); settings: SARS-CoV-2 pseudovirus cell entry assay, luminescence; activity change, negative = inhibition: at 57.1 µM (top of the series) unless noted; also: nearly all actives have a fitted effect of over 45% in size
# Summary of the method: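 Using luciferase-reporting pseudoviruses carrying Wuhan-Hu-1 spike, the screen tracks entry into stably ACE2-expressing cells over 48 hr. Activity is expressed relative to spike particles versus particles lacking any fusion protein.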
# [9] = KB-8-5-11 P-gp reporter qHTS against the NCATS DSHEA and TCM libraries (AID 1919977; active = well fitted curve in the direction sought with a large enough effect; an effect the other way counts as inactive or inconclusive); settings: KB-8-5-11 cells; series mostly up to 26.1 µM
# Summary of the method: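 Viability of drug-resistant KB-8-5-11 cells is measured by CellTiter-Glo luminescence following roughly 72 h treatment at 37C. Substances were titrated, with bortezomib as intraplate control.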
# [10] = target: Glutathione peroxidase 1 (Homo sapiens) (UniProt P07203); experiment: Primary qHTS Assay for Inhibitors of Recombinant Selenoprotein Glutathione Peroxidase 1 (GPX1) (AID 1845191; active = well fitted curve in the direction sought with a large enough effect; an effect the other way counts as inactive or inconclusive; also: nearly all actives have a fitted effect of over 65% in size); settings: recombinant GPX1, GR-coupled NADPH fluorescence, 15 min; series mostly up to 48.8 µM
# Summary of the method: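 GPX1 10 nM, GR 100 nM, GSH 1 mM, NADPH 0.5 mM, CHP 0.5 mM (final). 30-min cpd preincubation, RT. Ex340/Em450 read t=0, t=15 min.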
# [11] = target: Phospholipid hydroperoxide glutathione peroxidase GPX4 (Homo sapiens) (UniProt P36969); experiment: Primary qHTS Assay for Inhibitors of Recombinant Selenoprotein Glutathione Peroxidase 4 (GPX4) (AID 1845192; active = well fitted curve in the direction sought with a large enough effect; an effect the other way counts as inactive or inconclusive; also: nearly all actives have a fitted effect of over 65% in size); settings: recombinant GPX4, GR-coupled NADPH fluorescence, 15 min; series mostly up to 50 µM
# Summary of the method: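 qHTS, GR-coupled: GPX4 200 nM + cpd 30 min RT → GSH 1 mM, NADPH 0.5 mM, GR 100 nM → CHP 0.5 mM start; fluor 340/450 at t0 and t15 min; no-enzyme wells as control.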
# [12] = target: ATP-dependent 6-phosphofructokinase (Trypanosoma brucei brucei) (UniProt O15648); experiment: qHTS Assay to Find Inhibitors of T. brucei phosphofructokinase: hit validation (AID 492961; active = well fitted curve in the direction sought with a large enough effect; an effect the other way counts as inactive or inconclusive;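 also: luminescence reports ADP formed as PFK phosphorylates fructose-6-phosphate with ATP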); settings: T. brucei PFK, ADP-Glo luminescence; series mostly up to 51.4 µM
# Summary of the method: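 Percent activity derived from corrected luminescence, normalized between 0x and 1x enzyme controls, then fitted to concentration-response curves. Conditions: 1.25 nM PFK, 0.1 mM ATP, 0.5 mM F6P, 45 min RT.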
# Peroxisome proliferator-activated receptor delta (Homo sapiens), sequence (Q03181 whole entry, looked up): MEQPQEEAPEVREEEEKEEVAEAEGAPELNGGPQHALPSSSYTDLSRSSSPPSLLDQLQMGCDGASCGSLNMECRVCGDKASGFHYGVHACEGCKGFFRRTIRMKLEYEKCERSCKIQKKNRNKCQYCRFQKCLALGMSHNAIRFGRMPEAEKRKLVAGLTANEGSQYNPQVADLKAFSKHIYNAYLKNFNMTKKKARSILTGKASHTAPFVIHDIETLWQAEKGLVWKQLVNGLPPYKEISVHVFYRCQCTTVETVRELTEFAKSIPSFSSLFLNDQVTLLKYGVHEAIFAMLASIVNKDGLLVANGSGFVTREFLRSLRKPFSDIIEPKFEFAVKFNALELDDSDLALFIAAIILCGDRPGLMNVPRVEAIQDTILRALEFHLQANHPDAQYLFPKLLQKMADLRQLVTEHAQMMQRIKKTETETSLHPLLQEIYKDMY
# Bile acid receptor (Homo sapiens), sequence (Q96RI1 whole entry, looked up): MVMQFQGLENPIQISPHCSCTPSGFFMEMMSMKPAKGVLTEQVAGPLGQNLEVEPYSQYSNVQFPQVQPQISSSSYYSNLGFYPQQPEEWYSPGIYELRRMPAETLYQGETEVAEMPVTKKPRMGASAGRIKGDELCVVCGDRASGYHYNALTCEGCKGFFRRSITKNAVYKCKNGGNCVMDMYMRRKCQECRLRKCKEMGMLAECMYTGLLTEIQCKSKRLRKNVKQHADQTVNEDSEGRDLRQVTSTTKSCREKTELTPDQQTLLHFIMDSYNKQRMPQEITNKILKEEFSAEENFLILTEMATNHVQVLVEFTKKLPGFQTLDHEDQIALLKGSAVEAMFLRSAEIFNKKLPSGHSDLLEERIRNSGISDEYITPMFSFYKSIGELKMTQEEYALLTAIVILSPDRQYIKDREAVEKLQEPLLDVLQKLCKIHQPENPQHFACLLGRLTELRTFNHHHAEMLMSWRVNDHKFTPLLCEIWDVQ
# Glutathione peroxidase 1 (Homo sapiens), sequence (P07203 whole entry, looked up): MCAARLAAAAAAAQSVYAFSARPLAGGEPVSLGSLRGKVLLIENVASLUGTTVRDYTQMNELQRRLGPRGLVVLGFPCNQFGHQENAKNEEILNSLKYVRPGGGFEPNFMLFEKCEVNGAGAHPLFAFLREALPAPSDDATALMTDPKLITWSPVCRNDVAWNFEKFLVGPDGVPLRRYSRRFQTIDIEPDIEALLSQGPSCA
# Phospholipid hydroperoxide glutathione peroxidase GPX4 (Homo sapiens), sequence (P36969 whole entry, looked up): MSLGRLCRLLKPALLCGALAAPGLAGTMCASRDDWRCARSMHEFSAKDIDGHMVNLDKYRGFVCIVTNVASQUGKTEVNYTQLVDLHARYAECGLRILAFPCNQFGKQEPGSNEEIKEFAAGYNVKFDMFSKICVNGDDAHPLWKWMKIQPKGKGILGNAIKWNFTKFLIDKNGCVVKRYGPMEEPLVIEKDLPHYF
# ATP-dependent 6-phosphofructokinase (Trypanosoma brucei brucei), sequence (O15648 whole entry, looked up): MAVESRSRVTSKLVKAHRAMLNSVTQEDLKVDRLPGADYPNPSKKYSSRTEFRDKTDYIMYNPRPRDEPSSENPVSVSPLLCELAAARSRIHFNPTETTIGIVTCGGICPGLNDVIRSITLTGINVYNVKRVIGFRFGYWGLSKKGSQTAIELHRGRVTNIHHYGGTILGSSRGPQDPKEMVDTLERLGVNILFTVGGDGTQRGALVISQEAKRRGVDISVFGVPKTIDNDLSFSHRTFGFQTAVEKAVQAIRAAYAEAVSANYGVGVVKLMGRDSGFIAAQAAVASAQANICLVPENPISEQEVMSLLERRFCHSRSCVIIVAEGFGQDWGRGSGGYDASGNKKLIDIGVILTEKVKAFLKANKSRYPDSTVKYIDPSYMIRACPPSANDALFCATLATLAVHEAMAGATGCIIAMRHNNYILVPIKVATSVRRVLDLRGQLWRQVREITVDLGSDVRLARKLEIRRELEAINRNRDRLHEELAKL
smiles,measurement,setting,value
OC[C@H]1O[C@@](CO)(O[C@H]2O[C@H](CO)[C@@H](O)[C@H](O)[C@H]2O)[C@@H](O)[C@@H]1O,activation,[1],-1.48% (inactive)
same,outcome,[2],inactive
same,Potency,[3],inactive
same,Potency,[4],inactive
same,Potency,[5],inactive
same,Potency,[6],inactive
same,Potency,[7],inactive
CCCCC/C=C\C/C=C\C/C=C\CCCCC(=O)O,Potency,[3],inactive
same,Potency,[4],inactive
same,Potency,[5],inactive
same,Potency,[6],inactive
same,Potency,[7],inactive
same,"activity change, negative = inhibition",[8],-13.4% [at 114 µM]
same,"activity change, negative = inhibition",[9],5.04% [at 3.26 µM] (inactive)
CC[N+]1(C)C2CC(OC(=O)[C@H](CO)c3ccccc3)CC1[C@@H]1O[C@H]21 (stereo partly drawn),Potency,[3],inactive
same,Potency,[4],inactive
same,Potency,[5],inactive
same,Potency,[6],inactive
same,Potency,[7],inactive
same,"activity change, negative = inhibition",[8],-33.5%
same,Potency,[10],inactive
same,Potency,[11],inactive
COc1ccc(C[C@H](C)NC[C@@H](O)c2ccc(O)c(NC=O)c2)cc1,Potency,[3],inactive
same,Potency,[4],inactive
same,Potency,[5],inactive
same,Potency,[6],inactive
same,"activity change, negative = inhibition",[8],-27.6%
CC(C)=CCCC(C)=CCCC(C)=CCCC=C(C)CCC=C(C)CCC=C(C)C,Potency,[3],inactive
same,Potency,[4],inactive
same,Potency,[5],inactive
same,Potency,[6],inactive
same,Potency,[7],inactive
same,"activity change, negative = inhibition",[8],-5.81%
same,Potency,[9],inactive
Cc1ccc(S(=O)(=O)O)cc1C,outcome,[2],inactive
same,Potency,[3],inactive
same,Potency,[4],inactive
same,Potency,[5],inactive
same,Potency,[6],inactive
same,Potency,[7],inactive
same,"activity change, negative = inhibition",[8],-10.6%
O=C(O)[C@H](O)[C@@H](O)[C@H](O)[C@H](O)CO,outcome,[2],inactive
same,Potency,[3],inactive
same,Potency,[4],inactive
same,Potency,[5],inactive
same,Potency,[6],inactive
same,Potency,[7],inactive
same,Potency,[8],inactive
O[C@@H]([C@H](O)[C@@H](O)CBr)[C@@H](O)CBr,activation,[1],-2.21% (inactive)
same,outcome,[2],inactive
same,Potency,[3],inactive
same,Potency,[4],inactive
same,Potency,[5],inactive
same,Potency,[6],inactive
same,Potency,[7],inactive
same,Potency,[8],inactive
CC/C=C\C/C=C\C/C=C\C/C=C\C/C=C\CCCC(=O)O,Potency,[3],inactive
same,Potency,[4],inactive
same,Potency,[5],inactive
same,Potency,[6],inactive
same,Potency,[7],inactive
same,"activity change, negative = inhibition",[8],-29%
same,Potency,[9],inactive
C[N+]1([O-])[C@H]2CC(OC(=O)C(CO)c3ccccc3)C[C@H]1[C@H]1O[C@H]12 (stereo partly drawn),Potency,[3],inactive
same,Potency,[4],inactive
same,Potency,[5],inactive
same,Potency,[6],inactive
same,Potency,[7],inactive
same,Potency,[10],inactive
same,Potency,[11],inactive
NC(=O)CCC1NC(=O)C(Cc2ccccc2)NC(=O)C(Cc2ccc(O)cc2)NC(=O)CCSSCC(C(=O)N2CCCC2C(=O)NC(CCCN=C(N)N)C(=O)NCC(N)=O)NC(=O)C(CC(N)=O)NC1=O (stereo not drawn),Potency,[12],inactive
same,Potency,[3],inactive
same,Potency,[4],inactive
same,Potency,[5],inactive
same,Potency,[6],inactive
same,Potency,[7],inactive
same,"activity change, negative = inhibition",[8],-25.4% [at 27.1 µM]
C=C[C@H]1CN2CC[C@H]1C[C@H]2[C@H](O)c1ccnc2ccccc12,Potency,[3],inactive
same,Potency,[4],inactive
same,Potency,[5],inactive
same,Potency,[6],inactive
same,Potency,[7],inactive
same,Potency,[10],inactive
Cc1ncc(COP(=O)(O)O)c(C)c1O,Potency,[3],inactive
same,Potency,[4],inactive
same,Potency,[5],inactive
same,Potency,[6],inactive
same,Potency,[7],inactive
same,"activity change, negative = inhibition",[8],-31.2%
same,Potency,[9],inactive
C[C@H](CCC(=O)O)[C@H]1CC[C@H]2[C@@H]3[C@H](O)C[C@@H]4C[C@H](O)CC[C@]4(C)[C@H]3C[C@H](O)[C@]12C,activation,[1],1.14% (inactive)
same,Potency,[3],inactive
same,Potency,[4],inactive
same,Potency,[5],inactive
same,Potency,[6],inactive
same,Potency,[7],inactive
same,Potency,[8],inactive
CC(C)=CCC/C(C)=C/C=C/C(C)=C/C=C/C(C)=C/C=C/C=C(C)/C=C/C=C(C)/C=C/C=C(\C)CCC=C(C)C,Potency,[3],inactive
same,Potency,[4],inactive
same,Potency,[5],inactive
same,Potency,[6],inactive
same,Potency,[7],inactive
same,Potency,[9],inactive
C[Si](C)(C)O[Si](C)(C)O[Si](C)(C)C,outcome,[2],inactive
same,Potency,[3],inactive
same,Potency,[4],inactive
same,Potency,[5],inactive
same,Potency,[6],inactive
same,Potency,[7],inactive
same,"activity change, negative = inhibition",[8],-16.4% [at 114 µM]
CC[C@H]1C2C[C@H]3[C@@H]4N(C)c5ccccc5[C@@]45C[C@H](C2[C@H]5O)N3[C@@H]1O (stereo partly drawn),Potency,[3],inactive
same,Potency,[4],inactive
same,Potency,[5],inactive
same,Potency,[6],inactive
same,Potency,[7],inactive
same,Potency,[10],inactive
same,Potency,[11],inactive
CC1(C)C2CCC1(C)C(O)C2 (stereo not drawn),Potency,[3],inactive
same,Potency,[4],inactive
same,Potency,[5],inactive
same,Potency,[6],inactive
same,Potency,[7],inactive
same,Potency,[9],inactive
